Experimental data from PubChem BioAssay AID1159606 (Sanford-Burnham Center for Chemical Genomics, 2016).
Several values for one entry are separate records, joined by “and”; a condition that tells them apart may be missing. Equal values may be shown once. About 7,300 (2%) of roughly 360,000 compounds were called active. The full list was thinned out, with actives kept by preference. Unmarked numbers belong to inactive results. Cut-off read from the data, not from the text of the source: active = inhibition above about 50%; inactive = the rest.

experiment: blockers of TWEAK-induced Fn14 reporter activity – luciferase reporter cells, uHTS, primary screen (AID 1159606); conditions: TWEAK-stimulated Fn14 reporter cells, luciferase luminescence, 8 h; at 10 µM; hits give high values

| SMILES | inhibition |
| --- | --- |
| Cc1nc(NC(=O)c2ccc3c(c2)OCCO3)ccc1Br | 30.4% |
| CCCNC(=O)c1cc2c(c(-c3cccc(-c4ccc(C#N)cc4)c3)n1)[C@@H](CCO)N(C(=O)CC)C2 | -20.1% |
| N/C(=N\OC(=O)Cc1ccc([N+](=O)[O-])cc1)c1ccccn1 | 69.1% (active) |
| CO/N=C(\C(=O)N[C@@H]1C(=O)N2C(C(=O)O)=C(COC(C)=O)CS[C@H]12)c1csc(N)n1 (stereo in doubt) | 15% and 5.82% and -5.11% |
| COC(=O)c1ccc2nc(-c3ccc(F)cc3)c(Cc3ccc(C)cc3)n2c1 | -0.5% |
| Cc1ccccc1NC(=O)NC1(C(=O)N2CCCC2)CCCCC1 | -3.42% |
| CCOc1ccc(C(=O)Nc2ccc(CN3CCOCC3)cc2)cc1Cl | -17.1% |
| Cc1cc(NC(=O)CSc2nnnn2-c2ccc(F)cc2)no1 | -11.5% |
| Cc1ccc(OCCCC(=O)Nc2ccc(N3CCOCC3)cc2)cc1 | 4.69% |
| Cc1cccc(/C(N)=N/OC(=O)c2ccccc2Cl)c1 | 31.2% |
| CCOc1ccc(S(=O)(=O)Nc2cccc(C(=O)NCC3(N4CCCCC4)CCCCC3)c2)cc1 | -1.13% |
| COC(=O)CC1=NN(c2ccccc2)C(=O)C1 | -14.8% |
| CC(=O)Nc1ccc(C(=O)CSc2nnc(Cc3ccccc3)o2)cc1 | -13.6% |
| CCOc1cccc(/C=C/c2ccc3ccccc3n2)c1OC(C)=O | 60% (active) |
| COc1ccc2occ(C(=O)c3ccc(N=C(C)N(C)C)cc3)c2c1 | -30.2% |
| COc1ccc(/C=N/Nc2ncnc3sc4c(c23)CCCC4)cc1O | 91.4% (active) |
| CCc1ccc(NC(=O)C(=O)NNC(=O)c2cccs2)cc1 | -12.2% |
| CS(=O)(=O)N(CC(=O)N1CCN(Cc2ccccc2)CC1)c1ccc2c(c1)OCCO2 | 14.7% |
| CCc1ccccc1OCC(=O)Nc1nnc(C2CC2)s1 | -23.1% |
| CC(=O)N1CCN(CC(C)(C)NS(=O)(=O)c2ccc(C)cc2)CC1 | 14% |
| CCN(CC)C(=O)c1nc[nH]c1C(=O)N(C)Cc1ccccc1 | 6.48% |
| OCC1(Cc2ccccc2C(F)(F)F)CCN(Cc2ccncc2)CC1 | 14.4% |
| Cc1cc(C)c(C)c(S(=O)(=O)Nc2ccc(O)cc2)c1C | 22.9% |
| Cc1cc(CNC(=O)C2CCC(=O)N(CCc3ccc(Cl)cc3)C2)no1 (stereo unspecified) | 0.87% |
| CCOC(=O)c1cc(-c2sc(NC(=O)c3ccccc3)nc2C)n(Cc2ccccc2)n1 | 54.7% (active) |
| C[C@@H]1C[C@@H]2O[C@H]2/C=C\C=C\C(=O)Cc2c(Cl)c(O)cc(O)c2C(=O)O1 | 90.7% (active) |
